The values that follow come from PubChem BioAssay (Tox21).

SMILES strings stand for the structures. A number with no mark means an inactive call. Results filed as inconclusive are left out. Activity calls are given as the source filed them. Unless noted, calls come from the whole dose curve.

The nature of test [1]: Nuclear factor erythroid 2-related factor 2/antioxidant responsive element (Nrf2/ARE) small molecule agonists: qHTS cell viability counter screen in human keratinocytes (AID 1919968; active = well fitted curve in the direction sought with a large enough effect in the repeat runs; an effect the other way counts as inactive or inconclusive; note: nearly all actives have a fitted effect of over 55% in size). The method, boiled down:
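Seed 1,500 KeratinoSens cells per well, then incubate 5 h at 37 C/5% CO2. Add compounds in DMSO and incubate 23 h. Add CellTiter-Fluor, wait 1 h and read fluorescence.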

The nature of test [2]: Nuclear factor erythroid 2-related factor 2/antioxidant responsive element (Nrf2/ARE) small molecule agonists: luciferase reporter gene qHTS assay in human keratinocytes (AID 1919969). Note: nearly all actives have a fitted effect of over 35% in size. Note: potency is the fitted concentration of half-maximal effect.
The target in test [3] is Gonadotropin-releasing hormone receptor (Homo sapiens) (UniProt P30968). In words: Human gonadotropin-releasing hormone receptor (GnRHR) small molecule agonists, calcium flux assay in GnRHR-HEK293 cells (AID 1920063). Note: nearly all actives have a fitted effect of over 35% in size. The method, boiled down:
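Cells: HEK293 stably expressing human GnRHR. Steps: overnight (18 h) culture, 1 h calcium dye loading at 37 C, compound addition, kinetic fluorescence read at 480/540 nm. Each compound tested at 15 concentrations in triplicate.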
(In general: A change in cytosolic calcium serves as a functional read-out for many receptors and channels.)

Test [4] addresses KiSS-1 receptor (Homo sapiens) (UniProt Q969F8). As to the kind of experiment: Human kisspeptin (KISS1R) small molecule agonists, calcium flux assay in KISS1R-HEK293 cells (AID 1920064; active = well fitted curve in the direction sought with a large enough effect in the repeat runs; an effect the other way counts as inactive or inconclusive). In a few lines:
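Cells plated and incubated 18 h; dye added, 1 h at 37 C; compounds in DMSO pinned in; signal read at 480/540 nm every second for 3 min. Each compound tested at 15 concentrations in triplicate.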

Test [5] in a line: G protein-coupled receptor (GPCR) small molecule agonists, calcium flux assay: HEK293 wild type cell line counter screen (AID 1920065). In a few lines: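 Counter-screen of the Tox21 10K library for non-specific calcium release: dye-loaded cells received compounds in DMSO and were monitored by kinetic fluorescence (480/540 nm, 3 min). Fifteen concentrations, run in triplicate.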

Test [6] can be described thus: p53 small molecule agonists, cell-based qHTS assay with human liver microsomes (AID 1963577). In a few lines:
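Compounds act here after metabolic activation: human liver microsomes and NADPH, both at 0.5 mg/mL final, were co-added to p53RE-bla cells. Incubation ran 16 h at 37 C, followed by LiveBLAzer detection.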
On the technique in general: Quantitative high-throughput screening tests each substance at several concentrations.

A short description of test [7]: p53 small molecule agonists, cell-based qHTS assay with rat liver microsomes (AID 1963578). In a few lines:
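Read-out is beta-lactamase reporter fluorescence (LiveBLAzer, 2 h, room temperature, dark) in p53RE-bla cells treated 16 h at 37 C with compound, rat liver microsomes and NADPH, both 0.5 mg/mL final.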

The nature of test [8]: p53 small molecule agonists, cell-based qHTS assay with human liver microsomes: qHTS cell viability counter screen (AID 1963579). Note: nearly all actives have a fitted effect of over 45% in size. In a few lines: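 Cells carrying the p53 response-element beta-lactamase reporter are treated for 16 h at 37 C with test compounds in the presence of human liver microsomes and NADPH (both 0.5 mg/mL final); ATP-based CellTiter-Glo luminescence then reports viability.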

Test [9] can be described thus: p53 small molecule agonists, cell-based qHTS assay: qHTS cell viability counter screen (AID 1963581). Note: nearly all actives have a fitted effect of over 45% in size. In a few lines: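 Cells: HCT-116 with p53 response element-driven beta-lactamase. Treatment: 16 h, 37 C, compounds in DMSO. Read: CellTiter-Glo luminescence after 30 min RT.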
Test [10] in a line: p53 small molecule agonists, cell-based qHTS assay (AID 1963582; active = well fitted activation curve with a large enough effect in the signal ratio in the repeat runs, not every such curve was filed as active; the % refers to the signal ratio). The method, boiled down: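 Quantitative HTS in p53RE-bla cells: after a 5 h settling period, compounds delivered in DMSO were left on cells for 16 h at 37 C, and reporter induction was measured as fluorescence following 2 h substrate loading.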
Test [11] addresses 5-hydroxytryptamine receptor 2A (Homo sapiens) (UniProt P28223). As to the kind of experiment: 5-hydroxytryptamine receptor 2A (HTR2A) small molecule antagonists, cell-based qHTS assay (AID 1963586). Note: nearly all actives have a fitted effect of over 45% in size. In a few lines:
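Antagonist-mode intracellular calcium assay: DOI (4 nM) added after 5 min compound pre-incubation at room temperature to dye-loaded HTR2A-CHO cells. Fluorescence followed for 3 min, sampled every second.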

In test [12] the target is Muscarinic acetylcholine receptor M1 (Homo sapiens) (UniProt P11229). In words: Cholinergic receptor muscarinic 1 (CHRM1) small molecule antagonists, cell-based qHTS assay (AID 1963588). Note: nearly all actives have a fitted effect of over 40% in size. Note: potency is the fitted concentration of half-maximal effect. The method, boiled down:
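CHRM1-CHO calcium-flux assay, antagonist mode. Cells were seeded 18 h, dye-loaded 1 h at 37 C and given compound for 5 min at RT, then acetylcholine was added at 50nM. FDSS fluorescence was read 3 min; 15 concentrations, three runs.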

Test [13] has the same target. As to the kind of experiment: Cholinergic receptor muscarinic 1 (CHRM1) small molecule agonists, cell-based qHTS assay (AID 1963589). Note: nearly all actives have a fitted effect of over 35% in size. The method, boiled down: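 Agonist-mode qHTS in CHO cells stably carrying human muscarinic M1. Intracellular calcium is tracked by fluorescence every second after compound transfer; each compound runs at 15 concentrations in three independent runs.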

The nature of test [14]: cAMP Responsive Elements (CRE) small molecule agonists, cell-based qHTS assay (AID 1963590). In a few lines:
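Agonist mode qHTS in CRE-bla HEK 293T cells: compounds dosed from DMSO for 3 h at 37 C/5% CO2, followed by LiveBLAzer B/G FRET substrate for 2 h at room temperature.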

A short description of test [15]: cAMP Responsive Elements (CRE) small molecule antagonists, cell-based qHTS assay (AID 1963591; active = well fitted inhibition curve with a large enough effect in the signal ratio in the repeat runs, not every such curve was filed as active; the % refers to the signal ratio). The method, boiled down: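 Antagonist mode: test compounds are co-incubated with the adenylyl cyclase activator NKH477 (0.25 uM final) on CRE-bla HEK293T cells for 3 h at 37 °C, followed by LiveBLAzer substrate loading.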
The target of test [16] is Beta-2 adrenergic receptor (Homo sapiens) (UniProt P07550). In words: Adrenergic beta2 receptor (ADRB2) small molecule antagonists, cell-based qHTS assay (AID 1963592). Note: series mostly up to about 92 µM; nearly all actives have a fitted effect of over 50% in size. The method, boiled down: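 Cells (CHO, stable ADRB2 overexpression) incubated 18-20hr at 37C; compounds added from DMSO; agonist mix (1nM isoproterenol, 100uM IBMX, 25uM Ro-20-1724) added; 0.5hr RT; d2-cAMP and anti-cAMP-cryptate added; 1hr RT; 665/615 nm read.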
Sequence of Beta-2 adrenergic receptor (Homo sapiens) (P07550 whole entry, looked up): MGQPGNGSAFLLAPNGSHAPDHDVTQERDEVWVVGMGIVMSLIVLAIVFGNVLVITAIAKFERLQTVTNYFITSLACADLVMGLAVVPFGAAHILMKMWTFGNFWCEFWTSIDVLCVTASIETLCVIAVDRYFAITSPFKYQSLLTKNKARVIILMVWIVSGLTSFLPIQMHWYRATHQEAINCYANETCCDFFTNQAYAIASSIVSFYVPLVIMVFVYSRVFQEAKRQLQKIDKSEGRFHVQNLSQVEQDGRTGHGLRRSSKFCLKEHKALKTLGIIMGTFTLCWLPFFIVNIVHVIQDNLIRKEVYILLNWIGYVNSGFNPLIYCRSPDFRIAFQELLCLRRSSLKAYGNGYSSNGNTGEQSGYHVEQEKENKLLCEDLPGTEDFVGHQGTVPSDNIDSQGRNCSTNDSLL

In test [17] the target is D(2) dopamine receptor (Homo sapiens) (UniProt P14416). As to the kind of experiment: Dopamine D2 receptor (DRD2) small molecule agonists, cell-based qHTS assay (AID 1963594). Note: nearly all actives have a fitted effect of over 35% in size. The method, boiled down:
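cAMP accumulation in DRD2-HEK293 cells measured by HTRF after 1 h detection; compounds added 10 min before NKH477 (200nM […]) forskolin-analogue stimulation, 30 min at room temperature, with Ro20-1724 present at 0.1 mM final.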

Test [18] shares this target. In words: Dopamine D2 receptor (DRD2) small molecule antagonists, cell-based qHTS assay (AID 1963595; active = well fitted inhibition curve with a large enough effect in the signal ratio in the repeat runs, with a control signal flat; the % refers to the signal ratio). In a few lines: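 Antagonism was scored as restored cAMP in HEK293-DRD2 cells. These cells were stimulated with 200 nM NKH477 and 12 nM quinpirole for 30 min at room temperature, in the presence of 0.1 mM Ro20-1724.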
The target in test [19] is 5-hydroxytryptamine receptor 2A (Homo sapiens) (UniProt P28223). As to the kind of experiment: 5-hydroxytryptamine receptor 2A (HTR2A) small molecule agonists, cell-based qHTS assay (AID 1963587). Note: nearly all actives have a fitted effect of over 30% in size. In a few lines:
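Kinetic calcium-flux fluorescence (2 min, 1 sec intervals) after compound addition in agonist mode. HTR2A-CHO cells were cultured 18 h, then dye-loaded 1 h at 37 C.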

Sequence of D(2) dopamine receptor (Homo sapiens) (P14416 whole entry, looked up): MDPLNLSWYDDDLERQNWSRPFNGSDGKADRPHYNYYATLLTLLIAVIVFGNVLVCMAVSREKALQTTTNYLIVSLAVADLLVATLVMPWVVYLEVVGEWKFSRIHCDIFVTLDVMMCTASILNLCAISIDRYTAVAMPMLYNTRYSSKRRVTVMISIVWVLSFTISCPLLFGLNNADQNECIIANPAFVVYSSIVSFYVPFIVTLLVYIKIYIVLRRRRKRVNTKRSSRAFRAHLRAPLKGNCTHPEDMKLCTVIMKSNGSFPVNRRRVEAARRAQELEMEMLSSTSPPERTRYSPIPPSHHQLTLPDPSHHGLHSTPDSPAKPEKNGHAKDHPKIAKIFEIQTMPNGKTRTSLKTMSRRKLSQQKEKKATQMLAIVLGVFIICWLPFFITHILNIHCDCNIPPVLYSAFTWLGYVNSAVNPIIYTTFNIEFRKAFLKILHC
Sequence of Muscarinic acetylcholine receptor M1 (Homo sapiens) (P11229 whole entry, looked up): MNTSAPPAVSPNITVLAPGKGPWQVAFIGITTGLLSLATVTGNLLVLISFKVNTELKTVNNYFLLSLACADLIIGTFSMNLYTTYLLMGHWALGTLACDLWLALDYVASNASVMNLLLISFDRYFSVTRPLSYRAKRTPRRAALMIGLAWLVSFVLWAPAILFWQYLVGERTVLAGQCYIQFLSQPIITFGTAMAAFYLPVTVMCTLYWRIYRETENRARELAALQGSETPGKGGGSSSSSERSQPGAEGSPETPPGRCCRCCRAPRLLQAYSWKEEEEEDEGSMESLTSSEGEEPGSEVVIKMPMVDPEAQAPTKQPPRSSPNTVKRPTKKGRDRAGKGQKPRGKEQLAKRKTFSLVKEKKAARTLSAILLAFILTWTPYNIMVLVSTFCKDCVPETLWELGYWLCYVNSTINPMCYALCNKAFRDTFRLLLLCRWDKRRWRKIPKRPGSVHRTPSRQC
Sequence of KiSS-1 receptor (Homo sapiens) (Q969F8 whole entry, looked up): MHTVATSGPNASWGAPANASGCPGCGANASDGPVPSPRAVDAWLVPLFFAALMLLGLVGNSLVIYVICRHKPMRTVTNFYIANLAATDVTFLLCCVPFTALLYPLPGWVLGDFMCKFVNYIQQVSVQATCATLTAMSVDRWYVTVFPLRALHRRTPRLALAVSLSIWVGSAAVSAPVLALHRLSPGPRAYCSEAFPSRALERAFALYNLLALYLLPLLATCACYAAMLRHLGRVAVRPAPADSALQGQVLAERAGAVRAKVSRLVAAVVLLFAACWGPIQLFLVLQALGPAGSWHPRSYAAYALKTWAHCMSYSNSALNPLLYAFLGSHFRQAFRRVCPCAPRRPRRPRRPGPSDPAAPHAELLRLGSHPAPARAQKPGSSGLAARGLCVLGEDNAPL
Sequence of Gonadotropin-releasing hormone receptor (Homo sapiens) (P30968 whole entry, looked up): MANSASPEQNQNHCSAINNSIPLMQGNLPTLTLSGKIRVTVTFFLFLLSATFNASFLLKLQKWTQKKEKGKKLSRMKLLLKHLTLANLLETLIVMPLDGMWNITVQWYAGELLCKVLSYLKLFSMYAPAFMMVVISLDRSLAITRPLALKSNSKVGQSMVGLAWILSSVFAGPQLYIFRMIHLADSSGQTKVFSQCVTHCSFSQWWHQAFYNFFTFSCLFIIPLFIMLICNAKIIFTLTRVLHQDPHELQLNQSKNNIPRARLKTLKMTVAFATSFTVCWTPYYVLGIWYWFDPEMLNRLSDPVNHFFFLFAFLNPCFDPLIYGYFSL
Sequence of 5-hydroxytryptamine receptor 2A (Homo sapiens) (P28223 whole entry, looked up): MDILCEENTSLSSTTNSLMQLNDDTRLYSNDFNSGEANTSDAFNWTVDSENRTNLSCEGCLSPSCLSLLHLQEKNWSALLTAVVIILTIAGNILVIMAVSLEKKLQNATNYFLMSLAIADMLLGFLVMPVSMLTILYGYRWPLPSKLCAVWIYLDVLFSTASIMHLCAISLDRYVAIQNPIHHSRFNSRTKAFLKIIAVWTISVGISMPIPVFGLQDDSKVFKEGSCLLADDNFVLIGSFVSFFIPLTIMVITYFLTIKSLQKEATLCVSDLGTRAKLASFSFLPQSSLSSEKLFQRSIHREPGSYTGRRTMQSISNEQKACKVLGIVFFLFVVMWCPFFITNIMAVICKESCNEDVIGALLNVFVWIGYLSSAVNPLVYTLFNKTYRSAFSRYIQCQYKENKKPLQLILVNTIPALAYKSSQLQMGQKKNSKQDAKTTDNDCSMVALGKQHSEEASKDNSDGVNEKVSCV

Turning to `C=CC(=O)OCCCCCCCCCC`, the Potency result in [1], in [2], in test [3], in test [6], in test [7] and in [8] was “inactive” throughout. The Potency result in test [9], in test [10], in test [11], in [12], in [13] and in [14] was “inactive” each time. Also, the Potency result in test [15], in test [16], in test [17] and in [18] was “inactive” each time. Also, the outcome in test [4] and in test [5] was inactive.

Regarding `COc1ccc(-c2cc(=O)c3c(O)cc(O[C@@H]4O[C@H](CO[C@@H]5O[C@@H](C)[C@H](O)[C@@H](O)[C@H]5O)[C@@H](O)[C@H](O)[C@H]4O)cc3o2)cc1O`, the Potency result in test [1], in test [2], in [3], in test [6], in test [7] and in [8] was “inactive” in each case. For the same molecule, the Potency entry in test [9], in test [10], in test [19], in test [12], in [13] and in [14] was “inactive” throughout. Further, the Potency result in test [15], in test [16], in test [17] and in [18] was “inactive” each time. Further, the outcome in [4] and in test [5] was inactive.

Turning to `CC/C=C\CCOC(=O)c1ccccc1`, the Potency entry in test [1], in test [2], in test [3], in [6], in test [7] and in test [8] was “inactive” in each case. For the same molecule, the Potency entry in test [9], in test [10], in test [11], in [19], in test [12] and in test [13] was “inactive” each time. The Potency result in test [14], in test [15], in test [17] and in [18] was “inactive” in each case. Further, the result in test [4] and in [5] was inactive.

As to `COC(=O)C1=C(C)NC(C)=C(C(=O)OC(C)(C)CN(C)CCC(c2ccccc2)c2ccccc2)C1c1cccc([N+](=O)[O-])c1` (configuration not stated), the Potency entry in [1], in test [2], in test [3], in [6], in test [7] and in test [8] was “inactive” each time. Also, the Potency result in test [9], in [10], in [11], in [19], in test [13] and in test [16] was “inactive” throughout. Besides, the Potency entry in test [17] and in test [18] was “inactive” in each case. For the same molecule, the outcome in test [4] and in test [5] was inactive. Also, the Potency in test [12] is 6.5 µM (active).

With `O=CC(=O)c1ccccc1`, the Potency entry in [1], in [3], in test [6], in [7], in [8] and in test [9] was “inactive” in each case. The Potency result in test [10], in test [19], in [12], in [13], in test [16] and in [17] was “inactive” throughout. Further, the Potency entry in [18] was “inactive”. Besides, the Potency in test [2] was 68.7 µM (active). Besides, the result in [4] and in test [5] was inactive.

For `CC[N+](CC)(CC)Cc1ccccc1`, the Potency result in [1], in test [2], in test [3], in test [6], in test [7] and in [8] was “inactive” in each case. The Potency entry in [9], in test [10], in [11], in test [19], in [12] and in test [13] was “inactive” throughout. Further, the Potency result in test [14], in test [16], in [17] and in test [18] was “inactive” throughout. For the same molecule, the result in [4] and in [5] was inactive.

For `Cc1c(C)c2c(c(C)c1OC(=O)CCC(=O)O)CC[C@@](C)(CCC[C@H](C)CCC[C@H](C)CCCC(C)C)O2`, the Potency entry in [1], in [2], in [3], in [6], in [7] and in test [8] was “inactive” each time. In addition, the Potency result in test [9], in [10], in [11], in test [19], in test [13] and in test [14] was “inactive” each time. Also, the Potency entry in test [15], in [17] and in test [18] was “inactive” in each case. The result in [4] and in test [5] was inactive.
